Bioassay records as filed in PubChem.
TSHR ag: TSH receptor (human) agonism; HEK293-CNG-TSHR cells (CNG channel as cAMP sensor), membrane potential dye, cAMP; Potency, µM (top dose mostly 57.1 µM), for the others: top-dose activation, hits mostly activators; actives 0.48% (n = 73,000); AID 926; active means well fitted activation curve with a large enough effect in the main read-out, with a control signal flat, not every such curve was filed as active; inconclusive means small, poorly fitted or top-dose-only effect, or a change in a side signal; inactive means no such curve, though single readings can be large or run the other way; % of control where 0% means no effect;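 further: the control signal comes from parental cells without the receptor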
Target sequence (P16473 whole entry, looked up): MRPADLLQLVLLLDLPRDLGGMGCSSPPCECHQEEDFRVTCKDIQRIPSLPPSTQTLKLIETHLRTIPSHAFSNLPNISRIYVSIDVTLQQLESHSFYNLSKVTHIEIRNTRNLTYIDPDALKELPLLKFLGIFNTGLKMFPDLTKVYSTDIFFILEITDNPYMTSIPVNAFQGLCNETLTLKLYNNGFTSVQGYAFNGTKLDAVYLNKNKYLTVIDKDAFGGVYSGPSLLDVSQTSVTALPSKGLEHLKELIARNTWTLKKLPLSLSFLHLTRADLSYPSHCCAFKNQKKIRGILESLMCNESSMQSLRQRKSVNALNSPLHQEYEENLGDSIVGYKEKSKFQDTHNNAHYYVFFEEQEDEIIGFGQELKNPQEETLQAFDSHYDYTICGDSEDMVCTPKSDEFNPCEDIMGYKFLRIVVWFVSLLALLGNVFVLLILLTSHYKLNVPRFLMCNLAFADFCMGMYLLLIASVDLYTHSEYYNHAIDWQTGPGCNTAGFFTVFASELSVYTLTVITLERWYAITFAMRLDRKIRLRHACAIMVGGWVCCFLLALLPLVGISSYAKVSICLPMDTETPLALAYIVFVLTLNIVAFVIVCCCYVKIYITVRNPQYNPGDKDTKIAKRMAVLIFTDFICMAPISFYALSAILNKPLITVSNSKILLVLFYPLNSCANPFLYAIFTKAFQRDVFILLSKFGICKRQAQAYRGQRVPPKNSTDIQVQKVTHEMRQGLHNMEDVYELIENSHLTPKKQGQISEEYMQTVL
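HEK 293 cells stably expressing TSHR and a modified CNG channel, with CNG-only parental cells as counterscreen, were preloaded 60 min at room temperature with membrane potential dye containing 100 uM RO 20-1724. Compound exposure was 30 min, and depolarization was read as fluorescence at 590 nm.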
IkB sig inh: IkB pathway inhibition in ABC-DLBCL cells; ABC-DLBCL IkBa-CBG/CBR dual luciferase ratio, 4 h; response scale: scaled: untreated 0%, proteasome inhibitor 100%; Potency, µM (titrated, usually from 57.1 µM), for the others: at the top dose IkBa stabilization activation; AID 445; actives 0.04% (n = 110,000); active means well fitted curve in the direction sought with a large enough effect in the signal ratio, not every such curve was filed as active; inconclusive means small, poorly fitted or top-dose-only effect, or a change in a side signal; the % refers to the signal ratio;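 further: the direction sought is a rising ratio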
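Luminescence ratio of IκBα-fused green versus native red beetle luciferase in OCI-Ly3 cells, 4 h post-doxycycline with compound; red signal alone, scaled from basal (0%) to zero light (-100%), flagged nonspecific or cytotoxic effects.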
CRE Fsk mod: alters forskolin-stimulated CRE reporter signaling in CHO cells; CHO CRE-bla reporter (cAMP response element driving beta-lactamase), forskolin EC10, beta-lactamase ratio; Potency, µM (doses to about 38.2 µM), inactives show top-dose activity change, negative = inhibition, actives largely listed as activators; actives 2.5% (n = 71,000); AID 662; active means well fitted activation curve with a large enough effect in the signal ratio, with a control signal flat, not every such curve was filed as active; inconclusive means small, poorly fitted or top-dose-only effect, or effect the other way, or a change in a side signal; the % refers to the signal ratio; further: % of control where 0% means no effect
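CRE-bla CHO reporter cells treated with compound titration plus EC10 NKH 477 (water-soluble forskolin), incubated 3 h at 37 °C; CCF4 loading 2 h at room temperature, 460/530 nm emission ratio read, AC50 values derived for positive or negative modulators.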
Hsp90 Hop PPI: changes Hsp90-Hop TPR2A binding signal, up or down; AlphaScreen TPR2A-His6 binding biotin-Hsp90 C-terminal peptide; Potency, µM (series often up to 57 µM), for inactives: at the highest dose activity change, negative = inhibition; actives 0.44% (n = 71,000); AID 595; active means well fitted curve in either direction with a large enough effect; inconclusive means small, poorly fitted or top-dose-only effect, or another doubt; further: on the % scale 0 is the no-effect control and ±100 the full control effect
HEK293 cAMP ctrl: parental HEK293 cAMP activation (counter-screen); Potency, µM (titrated, usually from 57.1 µM), for inactives: top-dose activation, usual class: activators; actives 2.5% (n = 73,000); parental HEK293 CNG cAMP sensor, membrane potential fluorescence; active means well fitted activation curve with a large enough effect; inconclusive means small, poorly fitted or top-dose-only effect; inactive means no such curve, though single readings can be large or run the other way; further: % of control where 0% means no effect; nearly all actives have a fitted effect of over 55% in size
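Parental HEK 293 cells stably expressing a modified CNG channel (no TSHR) report cAMP rise as membrane depolarization. Membrane potential dye with 100 uM RO 20-1724 was loaded for 60 min at room temperature, then compound added for 30 min; fluorescence read at 590 nm.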
* = called active by the depositor; ? = inconclusive; . = no result given; [ ] = another dose, or the depositor's remark. Shown are actives, neighbours in structure and some others; about 3.5% of the full set was active somewhere. Potency means the concentration at half of the fitted maximal effect.

SMILES | TSHR ag | IkB sig inh | CRE Fsk mod | Hsp90 Hop PPI | HEK293 cAMP ctrl
CCCCOc1ccccc1C1CC(=O)NC2=C1C(=O)CCC2 (stereo not drawn) | 12% | 6% | 16µM* | -1% | 16%
CCCn1c(SCC(=O)O)nc2ccccc21 | 6% | -1% | ? | -3% | 7%
CCCCn1c(NC(=O)c2ccccc2)nc2ccccc21 | ? | ? | ? | 24% | 32µM*
Cc1cccc(S(=O)(=O)Nc2cccc(-c3cn4ccsc4n3)c2)c1 | 23% | ? | 2µM* | -12% | 13%
COc1ccc(NC(=O)COCc2cc(-c3cccs3)on2)cc1 | . | 0% | . | . | .
CCCn1c(-c2ccc(OC)cc2)nc2nc3ccccc3nc21 | ? | 4% | 10µM* | 0% | ?
CCOC(=O)c1c2n(c3c(NCc4ccccc4)ncnc13)CCCC2 | 7% | -1% | 13µM* | -26% | 23%
CCN1CCN(S(=O)(=O)c2ccc3[nH]c(=O)oc3c2)CC1 | ? | 0% | -6% | -2% | 32µM*
CCNC(=O)c1cc2c(=O)n3cccc(C)c3nc2n(Cc2ccc(C)cc2)c1=N | ? | 0% | 1µM* | -3% | -80%
CC1CCCCN1c1c(S(=O)(=O)c2ccc(Cl)cc2)cnc2ccccc12 (stereo not drawn) | . | 1% | . | . | .
CCCCS(=O)(=O)c1nc(-c2ccc(Br)cc2)cc(-c2ccccc2)c1C#N | . | 3.2µM* | . | . | .
Cn1c(=O)c(-c2cc(F)cc(F)c2)nc2cnc(Nc3ccccc3)nc21 | -8% | -7%[11.4 µM] | ? | -20% | -4%
COc1ccc(CCN2C(=O)c3[nH]nc(-c4ccccc4O)c3C2c2ccc(OC)cc2)cc1 (stereo not drawn) | . | -2% | . | . | .
Cc1cc(C(=O)CSc2nnc(-c3ccco3)o2)c(C)n1Cc1ccco1 | ? | ? | -11% | -9% | ?
COc1ccccc1CNc1nc(-c2ccccc2OC)nc2ccccc12 | 32µM* | -1%[11.4 µM] | 13% | -10% | 20%
Cn1c(=O)c2c(SCc3ccccn3)nc(C3CC3)nc2n(C)c1=O | ? | 2% | 2µM* | -5% | ?
CC(C)(C)OC(=O)N1CCC(c2c(C(=O)N3CCN(C(=O)c4ccco4)CC3)cnn2-c2ccccc2Cl)CC1 | . | 3% | . | . | .
CN1CCN(c2ccnc(-c3ccccc3C(F)(F)F)n2)CC1 | ? | 1%[11.4 µM] | -9% | -3% | 32µM*
Cc1ccc(NC(=O)CSc2nc(=O)n(CCN3CCOCC3)c3c2CCC3)c(C)c1 | . | 2% | . | . | .
CCOc1ccc(S(=O)(=O)N2CCC(n3c(C)nc4cccnc43)CC2)cc1 | . | -1% | . | . | .
O=C(Nc1ccc(N2CCOCC2)c(Cl)c1)C1CCCCC1 | ? | -2% | ? | -4% | 25µM*
O=C1c2ccccc2-c2nccnc21 | 0% | 1% | 28% | 6% | 2%
Cc1ccc(C2C3CSCC=C3C(C#N)=C(N)C2(C#N)C#N)cc1 (stereo not drawn) | 25µM* | 12% | ? | -8% | -2%
CCC(CC)C(=O)Nc1cccc(-c2nc3ccccc3o2)c1 | 6.3µM* | -1% | ? | 5% | 27%
CCn1c(C)cc2c(c1=O)C(c1ccncc1)C(C#N)=C(N)O2 (stereo not drawn) | 1% | 0% | 13% | -3% | 1%
SMILES | TSHR ag | IkB sig inh | CRE Fsk mod | Hsp90 Hop PPI | HEK293 cAMP ctrl
Cc1cccc(S(=O)(=O)c2c(N)n(/N=C/c3ccco3)c3nc4ccccc4nc23)c1 | -7% | 1% | 4µM* | -2% | -1%
COc1cc(NS(=O)(=O)c2c(C(=O)N3CCCCC3)c(C)n(C)c2C)cc(OC)c1OC | . | 2% | . | . | .
Cc1sc2ncnc(SC(C)C#N)c2c1C (stereo not drawn) | 18% | -1% | 5µM* | ? | 24%
N=C(C[C@@H](O)COc1ccccc1-c1ccccc1)N1CCCCC1 | ? | ? | -25% | -5% | 32µM*
N=c1ccn2c(n1)O[C@H]1[C@@H](OP(=O)(O)O)[C@H](CO)O[C@H]12 | 0%[11.4 µM] | 0%[11.4 µM] | -3%[7.6 µM] | -3%[11 µM] | 5%[11.4 µM]
CCC(c1nnnn1CCc1ccccc1)N(Cc1ccco1)Cc1cc2cccc(C)c2[nH]c1=O (stereo not drawn) | ? | ? | 9% | -10% | 16µM*
O=C(Nc1ccc(Oc2ccc(S(=O)(=O)N3CCOCC3)cn2)cc1)c1ccco1 | -3% | 1% | -12% | 0% | 4%
CCN1CCC(O)([C@H](C(=O)O)c2ccccc2)CC1 | -2%[11.4 µM] | -1%[11.4 µM] | 11%[7.6 µM] | -1%[11 µM] | 12%[11.4 µM]
COCCn1c(=O)c(-c2ccc(Cl)cc2)nc2cnc(Oc3cccc(Cl)c3)nc21 | -1% | 7%[11.4 µM] | ? | -2% | 1%
Cn1cccc1C(=O)N1CCC2(CCN(Cc3ccc(C#N)cc3)CC2)CC1 | 10% | 0%[11.4 µM] | 1% | -9% | 2%
CCOC(=O)c1c(NC(=O)c2ccc(S(=O)(=O)N3CCOCC3)cc2)sc2c1CCN(C)C2 | . | -4% | 16µM* | -12% | -10%
Cc1ccc(-c2nnn(CC(=O)Nc3cccc4cccnc34)n2)o1 | ? | ? | 30% | -2% | 25µM*
Cn1cc(C(=O)NC2CCCCCC2)c(=O)c2cc(S(=O)(=O)N3CCCC3)ccc21 | ? | 0% | ? | -1% | ?
CC(c1ccco1)N(C(=O)COc1ccc(Cl)cc1Cl)c1ccccn1 (stereo not drawn) | ? | ? | -6% | 5% | 25µM*
CC(=O)Nc1c(C(=O)Nc2cccc(C)c2)nnn1-c1ccc(C)cc1 | . | 19% | . | . | .
Cc1cc(C)nc(N2CCN(c3ncnc4c3cnn4Cc3ccc(Cl)cc3Cl)CC2)n1 | 5% | 0% | 7% | -4% | 11%
COc1cccc(Cn2c(=O)c(-c3ccc(Cl)cc3)nc3cnc(N4CCN(C)CC4)nc32)c1 | 9% | 0%[11.4 µM] | ? | -4% | -14%
CC1=CC(C)(C)N2C(=O)C3(C(C#N)=C(N)Oc4cc(O)ccc43)c3cccc1c32 (stereo not drawn) | 12% | 0% | 3.2µM* | -9% | -5%
Cc1ccc(-c2nn(C)c(=O)c3ccccc23)cc1S(=O)(=O)NCCN1CCOCC1 | 7% | 2% | 7.9µM* | -8% | 18%
c1ccc(C2=Nn3c(nnc3-c3cc(-c4ccccc4)n[nH]3)SC2)cc1 | ? | ? | ? | -6% | 25µM*
CC1(C)CC2CC(C)(CN2C(=O)COC(=O)c2ccc(Cl)cc2N)C1 (stereo not drawn) | ? | 0% | 0% | 1% | 25µM*
CCOc1ccc(-c2cc(-c3nc(-c4cc(OC)c(OC)c(OC)c4)no3)[nH]n2)cc1 | . | -3% | . | . | .
Cc1cc(C)c(C#N)c(SC2CCCCC2=O)n1 (stereo not drawn) | 6% | ? | 14% | -1% | 11%
CCCS(=O)(=O)c1nc(S(=O)(=O)c2ccc(C)cc2)c(N(C)Cc2ccccc2)s1 | . | 2% | . | . | .
N#Cc1ccccc1-c1ccc2ncnc(NCc3ccccc3)c2c1 | ? | 5%[11.4 µM] | 2µM* | 6% | ?
